Here are results for 16 molecules from PubChem BioAssay.

Structures are written as SMILES. Values without a mark were called inactive. For some assays here: Measured potencies and affinities stand elsewhere. Calls of active or inactive are those of the source.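 Rule for the calls, unless noted: active = thallium flux through the channel raised or lowered by more than 3 SD from vehicle-only wells, actives on both sides; inactive = the rest.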

Test [1] in a line: antimalarial activity against Dd2 strain (AID 2302;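 active = growth inhibition above 50% at the single 2 µM test dose, taken to imply half-maximal potency below 2 µM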;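 note: 0% = DMSO untreated growth and 100% = chloroquine plus artemisinin killed control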). The conditions noted are these: P. falciparum Dd2 in RBCs, LDH growth readout, 72 h; at 2 µM; stronger effect = higher value.
The nature of test [2]: human hepatoma cell viability loss – ATP luminescence, cytotoxicity control for P. falciparum antimalarial project, primary screen (AID 2303;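 active = inhibition above 50%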;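 note: 0% = DMSO wells and 100% = digitonin-killed cells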). Particulars: HepG2 viability, 24-48 h, at 10 µM, stronger effect = higher value.
The target of test [3] is L-lactate dehydrogenase (Plasmodium falciparum (isolate CDC / Honduras)) (UniProt Q27743). In words: PfLDH activity inhibition – cell lysate, 3D7 strain, counter-screen for P. falciparum growth inhibition project (AID 2304; call rule not given here;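 note: 0% = vehicle and 100% = reference inhibitor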). Particulars: P. falciparum 3D7 crude extract, LDH APAD/NBT absorbance; at 2 µM; stronger effect = higher value. (In general: The purpose of a counterscreen is to sort out artefacts and off-target activity.)
Chain of L-lactate dehydrogenase (Plasmodium falciparum (isolate CDC / Honduras)) (Q27743 whole entry, looked up): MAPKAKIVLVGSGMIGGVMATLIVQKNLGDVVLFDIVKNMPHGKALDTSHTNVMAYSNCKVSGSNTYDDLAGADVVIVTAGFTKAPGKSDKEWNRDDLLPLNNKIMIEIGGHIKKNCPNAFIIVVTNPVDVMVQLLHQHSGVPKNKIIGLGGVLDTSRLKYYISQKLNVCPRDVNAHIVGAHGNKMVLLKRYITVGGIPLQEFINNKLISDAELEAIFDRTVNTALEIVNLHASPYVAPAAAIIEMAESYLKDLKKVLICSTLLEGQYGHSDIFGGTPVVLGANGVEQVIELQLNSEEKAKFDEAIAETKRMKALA

Test [4] can be described thus: inhibition of 3D7 malaria parasite growth – strain 3D7 (AID 2306; call rule not given here;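 note: 0% = DMSO wells and 100% = chloroquine plus artemisinin control wells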). Particulars: P. falciparum 3D7 erythrocytic growth, LDH absorbance, 72 h; at 2 µM; stronger effect = higher value.
Test [5] has as its target Protein kinase 7 (PK7), Plasmodium falciparum 3D7 (PF3D7_0213400) (UniProt Q7YTF7). Kind of test: inhibition of Plasmodium PK7 catalytic activity – biochemical, TCAMS antimalarial set, Kinase-Glo luminescence (AID 1159587; call rule not given here). The conditions noted are these: recombinant PfPK7, Kinase-Glo ATP depletion luminescence. A general note: In Kinase-Glo more light means more ATP remaining.

The subject of test [6] is F380Y. In words: BK channel mutant inhibitors and activators – cell-based, U2OS BacMam, thallium flux, beta subunits, selectivity assay, profiling panel (AID 1259406).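 Note: initial slope of Thallos dye fluorescence rise after thallium is added; log ratio against the mean of 0.3% DMSO vehicle wells on the same plate.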 The conditions noted are these: U2OS BacMam BK variants, at 30 µM.
The test system of test [7] is F380Y/beta1. Described as above. Particulars: U2OS BacMam BK variants, at 30 µM.
In test [8] the test system is F380Y/beta2Delta. Described as above. Particulars: U2OS BacMam BK variants, at 30 µM.
Test [9] has as its system F380Y/beta4. The description is as above. Particulars: U2OS BacMam BK variants, at 30 µM.
Test [10] addresses Calcium-activated potassium channel subunit alpha-1 (Homo sapiens) + Leucine-rich repeat-containing protein 26 (Homo sapiens) (UniProt Q12791+Q2I0M4). The description is as above. Particulars: U2OS BacMam BK variants, F380Y/Slo1WT/gamma1, at 30 µM.
Test [11] has as its system R275C. The description is as above. Particulars: U2OS BacMam BK variants, at 30 µM.
Test [12] concerns R275C/beta1. The test is described as above. Particulars: U2OS BacMam BK variants, at 30 µM.
The test system of test [13] is R275C/beta2Delta. Described as above. The conditions noted are these: U2OS BacMam BK variants, at 30 µM.
The subject of test [14] is R275C/beta4. Described as above. The conditions noted are these: U2OS BacMam BK variants, at 30 µM.
The test system of test [15] is R275C/Slo1WT/beta2. Described as above. Particulars: U2OS BacMam BK variants, at 30 µM.
Test [16] deals with Calcium-dependent protein kinase 4 (Plasmodium falciparum (isolate 3D7)) (UniProt Q8IBS5). In words: PfCDPK4 kinase inhibitors, biochemical, TCAMS library (AID 1159588; cut-off not given, nearly all actives have IC50 up to about 0.91 µM). Particulars: recombinant PfCDPK4, Kinase-Glo ATP depletion luminescence.
Chain of Calcium-dependent protein kinase 4 (Plasmodium falciparum (isolate 3D7)) (Q8IBS5 whole entry, looked up): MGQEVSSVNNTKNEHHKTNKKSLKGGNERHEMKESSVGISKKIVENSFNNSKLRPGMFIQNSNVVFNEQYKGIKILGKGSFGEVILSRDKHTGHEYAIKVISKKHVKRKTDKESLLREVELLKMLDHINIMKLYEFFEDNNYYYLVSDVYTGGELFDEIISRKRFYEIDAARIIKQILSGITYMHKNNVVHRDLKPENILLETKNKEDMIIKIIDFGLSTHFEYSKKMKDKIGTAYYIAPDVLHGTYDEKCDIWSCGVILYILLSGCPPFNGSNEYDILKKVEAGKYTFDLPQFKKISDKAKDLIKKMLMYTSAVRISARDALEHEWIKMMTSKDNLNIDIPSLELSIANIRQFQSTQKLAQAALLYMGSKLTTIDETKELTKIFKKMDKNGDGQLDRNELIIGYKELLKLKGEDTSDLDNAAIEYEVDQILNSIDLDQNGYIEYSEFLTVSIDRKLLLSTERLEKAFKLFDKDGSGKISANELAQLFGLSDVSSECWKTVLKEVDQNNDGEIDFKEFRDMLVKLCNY

Chain of Calcium-activated potassium channel subunit alpha-1 (Homo sapiens) + Leucine-rich repeat-containing protein 26 (Homo sapiens) (Q2I0M4 whole entry, looked up, one chain of several): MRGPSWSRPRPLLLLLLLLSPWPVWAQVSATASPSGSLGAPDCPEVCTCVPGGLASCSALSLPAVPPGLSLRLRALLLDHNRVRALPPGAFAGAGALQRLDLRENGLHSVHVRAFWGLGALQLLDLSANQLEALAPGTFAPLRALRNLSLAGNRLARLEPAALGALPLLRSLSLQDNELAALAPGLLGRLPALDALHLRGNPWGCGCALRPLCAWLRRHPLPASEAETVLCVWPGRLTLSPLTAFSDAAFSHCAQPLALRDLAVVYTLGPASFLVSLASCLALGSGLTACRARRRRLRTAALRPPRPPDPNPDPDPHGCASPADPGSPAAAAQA
Chain of Protein kinase 7 (PK7), Plasmodium falciparum 3D7 (PF3D7_0213400) (Q7YTF7 1-343): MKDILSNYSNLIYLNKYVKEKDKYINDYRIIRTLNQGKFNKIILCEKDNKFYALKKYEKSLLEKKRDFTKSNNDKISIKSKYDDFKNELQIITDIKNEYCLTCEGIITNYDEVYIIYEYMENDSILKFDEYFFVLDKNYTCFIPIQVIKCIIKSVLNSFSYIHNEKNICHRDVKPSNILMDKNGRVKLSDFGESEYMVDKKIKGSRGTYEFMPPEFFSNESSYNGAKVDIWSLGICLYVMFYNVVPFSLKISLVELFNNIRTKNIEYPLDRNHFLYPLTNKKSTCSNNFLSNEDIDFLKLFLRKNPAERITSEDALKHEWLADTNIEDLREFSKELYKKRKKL

Usually inhibition stands for the relative decrease from the control value, in per cent. `CS(=O)(=O)Cc1ccc(Nc2nccc(-c3c(-c4cccc(C(=O)Nc5c(F)cccc5F)c4)nn4ccccc34)n2)cc1`: the growth inhibition in [1] was 92% (active); in [4], 96% (active). The inhibition was 85% (active) in [2] and -1% in test [3]. Besides, in [5], the result was inactive.

Take `CS(=O)(=O)Cc1ccc(Nc2nccc(-c3c(-c4cccc(NC(=O)C5CCCCC5)c4)nn4ncccc34)n2)cc1`: the figures for the growth inhibition in test [1] and in [4] were 99% (active) and 98% (active), respectively. Moreover, the inhibition in [2] is 31%; in test [3], 0%. In addition, the outcome in test [5] was inactive.

On to `Cc1cc(Nc2ncc(C#N)c(Nc3ccccc3C(N)=O)n2)ccc1N1CCN(C)CC1`, for which the growth inhibition in [1] and in [4] was 94% (active) each time. Also, the inhibition in test [2] was 99% (active); in test [3] it was 0%. Further, in test [5], the outcome was inactive.

Turning to `Cc1ccc(C)n1N(C)c1ccc([N+](=O)[O-])cn1`, the log fold change Tl+ flux is -0.186 (active) in test [6]; -0.0343 in [7]; -0.0717 in test [8]; 0.0203 in [9]; -0.0125 in test [10]; -0.0076 in test [11]. The log fold change Tl+ flux in [12] was -0.0949; in test [13], -0.0509; in test [14] it was 0.0498; in test [15], 0.00416.

For the molecule `CNC(=O)c1ccccc1Nc1nc(Nc2ccc(CCN3CCN(C)CC3)cc2)ncc1Cl`, the growth inhibition was 98% (active) in [1] and 97% (active) in [4]. Also, the figures for the inhibition in test [2] and in [3] were 76% (active) and 5%, respectively. Besides, the outcome in [5] was inactive.

With `CCN(CC)CCCOc1ccc(Nc2nccc(-c3c(-c4cccc(NC(=O)c5c(F)cccc5F)c4)nn4ccccc34)n2)cc1F`, the growth inhibition in test [1] was 99% (active); in test [4] it was 100% (active). The values for the inhibition in [2] and in test [3] were 86% (active) and -5%, respectively. The outcome in [5] was inactive.

On to `O=C(CN1CCOCC1)Nc1ccccc1Sc1nccc(C(F)(F)F)n1`, for which the log fold change Tl+ flux in test [6] is 0.0122; in test [7], -0.00692; in [8], -0.0219; in test [9] it was -0.00275; in [10] it was 0.0522; in test [11], -0.0101. In addition, the log fold change Tl+ flux was -0.0285 in test [12], -0.0136 in test [13], 0.0162 in [14] and 0.0195 in test [15].

On to `Cc1cc(Nc2ncc(Cl)c(Nc3ccccc3C(N)=O)n2)n[nH]1`, for which the growth inhibition is 96% (active) in test [1] and 98% (active) in [4]. For the same molecule, the inhibition in test [2] is 70% (active); in test [3], -1%. Also, the outcome in [5] and in test [16] was inactive.

On to `COC(=O)CC1(C(=O)OC)Oc2ccc(Br)cc2C(=O)N1c1cccc(Cl)c1Cl` (stereo unspecified), for which the log fold change Tl+ flux in [6] is -0.195 (active); in [7] it was 0.188 (active); in [8], -0.0998; in [9] it was -0.677 (active); in test [10], -0.246 (active); in test [11], -0.108 (active). The log fold change Tl+ flux in test [12] was 0.102; in [13], 0.0176; in test [14], -0.204 (active); in test [15], -0.0135.

Turning to `O=C(Nc1ccccc1)OCc1cc(-c2ccccc2)c(C(F)(F)F)s1`, the log fold change Tl+ flux was -0.0321 in [6]; -0.0201 in test [7]; -0.0141 in test [8]; -0.21 (active) in test [9]; -0.173 (active) in test [10]; -0.0877 (active) in test [11]. The log fold change Tl+ flux in [12] was -0.141 (active); in test [13] it was 0.0124; in test [14], -0.0566; in test [15] it was -0.0586.

For `Cc1c(C)c(C)c(C(=O)c2ccccc2C(=O)NN)c(C)c1C`, the log fold change Tl+ flux in test [6] is 0.0326; in [7], 0.0715; in [8] it was 0.00841; in test [9], 0.0586; in test [10] it was 0.0596; in test [11], 0.02. Further, the log fold change Tl+ flux in test [12] is 0.144 (active); in test [13], 0.0153; in [14] it was 0.0879 (active); in [15], 0.00811.

In the case of `COc1cc(C(F)(F)F)nc2ccc(C#CCOC(=O)Nc3cccc(Cl)c3)cc12`, the log fold change Tl+ flux in [6] is -0.0208; in test [7] it was 0.0282; in test [8] it was -0.0312; in [9], 0.0143; in [10], -0.0274; in [11] it was -0.0392. Besides, the log fold change Tl+ flux in [12] is -0.0781; in [13] it was -0.0125; in test [14] it was -0.00958; in [15] it was 0.0405.

Take `Fc1ccc(CCc2ccc(F)cc2)cc1`: the log fold change Tl+ flux in test [6] is -9.9e-05; in test [7] it was -0.0289; in test [8], 0.0449; in test [9], 0.0131; in [10], 0.0118; in test [11], 0.0179. The log fold change Tl+ flux was 0.0162 in test [12], 0.0454 in test [13], 0.0168 in [14] and -0.0303 in test [15].

On to `Cc1ccc(C(=O)c2c(-c3ccccc3)cc(-c3ccccc3)c3c2C(=O)CCC3)cc1`, for which the log fold change Tl+ flux is 0.0109 in test [6]; -0.036 in [7]; 0.0354 in test [8]; -0.0286 in test [9]; -0.0641 in [10]; 0.0312 in test [11]. The log fold change Tl+ flux in [12] is -0.0154; in test [13] it was 0.00863; in [14], -0.00364; in test [15], -0.0497.

`O=C(NC(=O)C12CC3CC(CC(C3)C1)C2)Nc1ccc(Cl)cc1`: the log fold change Tl+ flux in test [6] was 0.00432; in test [7], -0.0267; in test [8], -0.0384; in test [9], -0.0415; in test [10], 0.0168; in test [11], -0.00652. Besides, the log fold change Tl+ flux is -0.0129 in test [12], -0.0163 in test [13], 0.0337 in test [14] and -0.0195 in [15].

On to `CN1c2ccccc2C(C)(C)C12C=Cc1cc(Br)cc([N+](=O)[O-])c1O2` (stereo unspecified), for which the log fold change Tl+ flux in test [6] is 0.0436; in test [7], 0.162 (active); in [8], 0.0613; in [9], 0.00641; in [10], 0.0283; in test [11], 0.00244. Further, the log fold change Tl+ flux in [12] is 0.132 (active); in [13], 0.0868 (active); in [14] it was 0.0424; in test [15] it was -0.0665.
